Results reported in PubChem BioAssay (NCATS).
Results filed as inconclusive are left out. Active and inactive are the calls of the source. The call rests on the fitted dose curve; in most records, active means well fitted cell-killing curve with a large enough effect; inconclusive means small, poorly fitted or top-dose-only effect; inactive means flat fitted curve, though single readings scatter.

experiment: qHTS of pediatric cancer cell lines to identify multiple opportunities for drug repurposing: Primary screen for DAOY cells (AID 1347090); details: DAOY medulloblastoma viability, CellTiter-Glo luminescence, 48 h; series mostly up to 46 µM; activity change, negative = cytotoxic: at the top concentration; further: nearly all actives have a fitted effect of over 55% in size;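 on activity change, negative = cytotoxic: plate controls were DMSO for no effect and bortezomib for full effect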
Outline: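 Eight- or eleven-point concentration series, 48 h treatment at 37 degrees C in growth media; readout CellTiter-Glo luminescence. Potency and efficacy were taken from the concentration-response curves.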
Potency means the concentration at half of the fitted maximal effect.

Row | Structure (SMILES) | activity change, negative = cytotoxic | Potency
1 | CCCOC(=O)c1ccc(O)cc1 | -8.81% [at 92.7 µM] (inactive) | –
2 | O=C(O)Cc1cccc(-c2cc(CCCCCCc3ccc(O[C@H]4O[C@H](CO)[C@@H](O)[C@H](O)[C@@H]4O)c(-c4cccc(CC(=O)O)c4)c3)ccc2O[C@H]2O[C@H](CO)[C@@H](O)[C@H](O)[C@@H]2O)c1 | 1% [at 0.597 µM] (inactive) | –
3 | O=C(O)/C=C\C(=O)O | 0.0207% (inactive) | –
4 | CC(C(=O)O)c1ccc2c(c1)[nH]c1ccc(Cl)cc12 (centres undefined) | -14.4% (inactive) | –
5 | COc1ccc(-c2cc(=S)ss2)cc1 | -4.68% (inactive) | –
6 | O=C(CCN1CCN(CCO)CC1)N1c2ccccc2Sc2ccc(C(F)(F)F)cc21 | 2.03% (inactive) | –
7 | c1ccc2sc(SN3CCOCC3)nc2c1 | 6.84% (inactive) | –
8 | O=C(OCc1ccccc1)c1ccccc1 | -4.92% (inactive) | –
9 | Nc1c(CC(=O)O)cccc1C(=O)c1ccc(Br)cc1 | -1.33% (inactive) | –
10 | CC(=O)c1ccc(OCC(=O)N2CCCCC2)cc1 | 1.47% (inactive) | –
11 | CNC(=O)c1c(I)c(NC(=O)CCCCC(=O)Nc2c(I)c(C(=O)O)c(I)c(C(=O)NC)c2I)c(I)c(C(=O)O)c1I | -11.9% (inactive) | –
12 | O=C(O)c1cc(O)c(O)c(O)c1 | 4.68% (inactive) | –
13 | C=CCCCCCCCCC(=O)O | 2.14% (inactive) | –
14 | Cc1ccc(C(=O)c2ccc(CC(=O)O)n2C)cc1 | 1.71% (inactive) | –
15 | Nc1cc(-c2ccncc2)c[nH]c1=O | 1.09% (inactive) | –
16 | Nc1nc2ccc([N+](=O)[O-])cc2s1 | -27% [at 92.7 µM] (inactive) | –
17 | COc1ccnc2c1CCCCC2S(=O)c1nc2ccccc2[nH]1 (centres undefined) | 12.9% (inactive) | –
18 | N=C(N)N | 3.02% (inactive) | –
19 | O=Cc1ccc(O)c(O)c1O | 2.26% (inactive) | –
20 | CCCCCCCC/C=C/C(=O)O | -15.6% (inactive) | –

Row | Structure (SMILES) | activity change, negative = cytotoxic | Potency
21 | Nc1ccc(C(=O)O)c(O)c1 | 8.29% (inactive) | –
22 | CC1(C)S[C@@H]2[C@H](NC(=O)[C@H](N)c3ccccc3)C(=O)N2[C@H]1C(=O)O | 1.58% (inactive) | –
23 | CN(C)[C@@H]1C(=O)C(C(=O)NCN2CCCC2)=C(O)[C@@]2(O)C(=O)C3=C(O)c4c(O)cccc4[C@@](C)(O)C3C[C@@H]12 (some centres undefined) | -6.67% (inactive) | –
24 | CCCCCCCCCCCCOCCO | 7.47% (inactive) | –
25 | CC(=O)SCC(CC(=O)c1ccc(C)cc1)C(=O)O (centres undefined) | 1.24% (inactive) | –
26 | O=C(O)c1ccccc1Nc1cccc(C(F)(F)F)c1 | -8.77% (inactive) | –
27 | CCOc1ccc2nc(S(N)(=O)=O)sc2c1 | -7.61% (inactive) | –
28 | CCCSc1ccc2nc(NC(=O)OC)[nH]c2c1 | – | 1.33 µM (active)
29 | Cc1c(Nc2ncccc2C(=O)O)cccc1C(F)(F)F | -18.7% (inactive) | –
30 | O=C(/C=C/c1ccccc1)NCCO | -7.58% (inactive) | –
31 | CCCCCCOc1ccccc1C(N)=O | -20.8% (inactive) | –
32 | CCOC(=O)c1ccccc1O | 7.42% (inactive) | –
33 | COc1cc2c3cc1Oc1cc(ccc1O)C[C@@H]1c4c(cc(OC)c(O)c4Oc4ccc(cc4)C[C@@H]3N(C)CC2)CC[N+]1(C)C | -0.463% (inactive) | –
34 | O=C(O)Cc1ccc2c(c1)C(=O)c1ccccc1CO2 | 1.51% (inactive) | –
35 | Cc1c(N)c(=O)n(-c2ccccc2)n1C | -2.15% (inactive) | –
36 | Clc1ccccc1-c1nc(-c2ccncc2)no1 | -2.84% (inactive) | –
37 | CC(C)(C)c1nnc(NS(=O)(=O)c2ccc(N)cc2)s1 | -7.21% (inactive) | –
38 | CN1CCN(c2cc3c(nn2)Oc2ccccc2N3C)CC1 | -3.04% [at 16.1 µM] (inactive) | –
39 | CC(C)OC(=O)c1cc(C(=O)OC(C)C)cc([N+](=O)[O-])c1 | 6.58% [at 92.7 µM] (inactive) | –
